# Measurements as given in PubChem BioAssay (Tox21).
# Several values for one entry are separate records, joined by “and”; a condition that tells them apart may be missing. Equal values may be shown once. Inconclusive results are not listed. A call without a number means that no potency is given here. Activity calls are given as the source filed them. The call rests on the fitted dose curve; in most records, active means well fitted cell-killing curve with a large enough effect in the repeat runs; inconclusive means weak or mixed curves; inactive means no such curve, though single readings can be large or run the other way.
# Experiment: qHTS assay to identify small molecule agonists of the peroxisome proliferator-activated receptor delta (PPARd) signaling pathway - cell viability counter screen (AID 743211); further: nearly all actives have a fitted effect of over 55% in size
# Conditions: PPARd-bla HEK293H viability, CellTiter-Glo luminescence, 17 h; series mostly up to 62.6 µM
# Outline: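 Following 5 h plating at 37 C and 5% CO2, PPARd UAS-bla HEK293H cells took up test compounds for 17 h. Viability was quantified by luminescence 30 min after CellTiter-Glo addition at room temperature.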
# Potency means the concentration at half of the fitted maximal effect.
row,SMILES,Potency
1,C=C(CC)C(=O)c1ccc(OCC(=O)O)c(Cl)c1Cl,inactive
2,Cc1cc(C(C#N)c2ccc(Cl)cc2)c(Cl)cc1NC(=O)c1cc(I)cc(I)c1O (configuration not stated),29.8 µM (active)
3,COc1cccc2c1C(=O)c1c(O)c3c(c(O)c1C2=O)C[C@@](O)(C(C)=O)C[C@@H]3O[C@H]1C[C@H](N)[C@H](O)[C@H](C)O1,24.7 µM (active) and 33.5 µM (active)
4,Oc1ccccc1O,inactive
5,OC1CCCc2ccccc21 (configuration not stated),inactive
6,O=C(/C=C/c1ccc(O)c(O)c1)O[C@@H](C(=O)O)[C@@H](OC(=O)/C=C/c1ccc(O)c(O)c1)C(=O)O,inactive
7,O=S(=O)(O)c1ccccc1/C=C/c1ccc(-c2ccc(/C=C/c3ccccc3S(=O)(=O)O)cc2)cc1,inactive
8,CCCC(=O)OC(C)(C)Cc1ccccc1,inactive
9,O=C(Nc1ccc2c(O)c(N=Nc3ccc(N=Nc4ccc(S(=O)(=O)O)cc4)cc3)c(S(=O)(=O)O)cc2c1)c1ccccc1,inactive
10,CCCCCCC1CCCC(=O)O1 (configuration not stated),inactive
11,O=c1oc2cc(O)ccc2c2oc3cc(O)ccc3c12,inactive
12,S=C([S-])NCCNC(=S)[S-].S=C([S-])NCCNC(=S)[S-].[Mn+2].[Zn+2],inactive
13,CCOC(=O)Cn1cccc1-c1nc(-c2ccc(OC)cc2)c(-c2ccc(OC)cc2)s1,inactive
14,NC(=S)NC(N)=S,inactive
15,CC(C)(C)c1csc(-c2cc3cc(OCc4ccccc4CC(=O)O)ccc3o2)n1,24.5 µM (active)
16,CC(C)NC[C@@H](O)COc1ccc(CC(N)=O)cc1,inactive
17,O=C1c2ccccc2C(=O)N1SC1CCCCC1,48.9 µM (active) and 49 µM (active)
